ASM inhibitor: human S-ASM enzyme inhibition. placental ASM, HMU-PC fluorogenic substrate, 60 min. Potency, µM (doses to about 57.5 µM), for the others: at the highest dose activity change, negative = inhibition, usual class: inhibitors. AID 504937. P17405. 340,000 tested, 0.006% active; also: potency is read from the fitted curve at half-maximal effect
Target sequence (P17405 47-631 limits assumed): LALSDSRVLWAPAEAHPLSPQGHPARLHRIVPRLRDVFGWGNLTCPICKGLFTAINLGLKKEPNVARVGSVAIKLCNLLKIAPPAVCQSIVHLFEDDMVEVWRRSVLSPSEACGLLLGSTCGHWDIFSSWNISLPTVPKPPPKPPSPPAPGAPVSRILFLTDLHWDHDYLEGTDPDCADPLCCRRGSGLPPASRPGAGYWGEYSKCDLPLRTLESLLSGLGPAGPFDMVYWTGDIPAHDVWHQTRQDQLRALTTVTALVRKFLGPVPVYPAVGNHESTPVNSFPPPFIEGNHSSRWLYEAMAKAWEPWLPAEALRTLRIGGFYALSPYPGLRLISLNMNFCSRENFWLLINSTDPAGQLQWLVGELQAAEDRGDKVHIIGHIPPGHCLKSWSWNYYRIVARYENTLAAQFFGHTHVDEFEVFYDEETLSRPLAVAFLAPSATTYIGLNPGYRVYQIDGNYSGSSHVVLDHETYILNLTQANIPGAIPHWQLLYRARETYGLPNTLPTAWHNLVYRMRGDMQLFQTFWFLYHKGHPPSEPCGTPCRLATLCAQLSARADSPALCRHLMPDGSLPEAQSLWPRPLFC
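Human placenta-derived ASM enzyme was preincubated with compound for 10 minutes at room temperature, then given fluorogenic substrate HMU-PC0 (9 uM final) for 60 minutes at 37 °C; a pH 10 stop preceded fluorescence reading at Ex 386/Em 447 nm.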
TDP1 cell CPT: DT40-hTDP1 cell growth loss with CPT; AID 686979; 420,000 tested, 12% active; chicken DT40 Tdp1-/-;hTDP1 cells + 20 nM CPT, ATP luminescence, 48 h; Potency, µM (series often up to 46.2 µM), without a hit: at the highest dose activity change, negative = growth inhibition, most hits filed as inhibitors; also: potency is read from the fitted curve at half-maximal effect; % is scaled to controls: 0 for no effect and ±100 for the full control effect; nearly all actives have a fitted effect of over 55% in size
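Chicken DT40 Tdp1-/- cells complemented with human TDP1, 400 cells/well, exposed to compounds plus 20 nM camptothecin for at least 48 h at 37 C; viability read as ATP content by CellTiter-Glo luminescence.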
IL1B secr inh: blocks inflammasome-driven IL-1 beta release | THP-1 LPS/ATP IL-1B secretion, AlphaLISA, 16 h; stronger effect = lower value | activity change, % at 57.5 µM | 360,000 tested, 4.7% active; in the data active = activity change below about -50%; inconclusive = mostly about -30% to -49%; also: % is scaled to controls: 0 for no effect and ±100 for the full control effect
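Secreted IL-1B measured by AlphaLISA bead assay after 16 h compound exposure of THP-1 cells; compounds (final up to 57.5 uM) added 1 h before LPS (250 ng/mL) and ATP (1.25 mM) stimulation; lower signal means less secretion.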
DT40 TDP1 no CPT: qHTS for Inhibitors of human tyrosyl-DNA phosphodiesterase 1 (TDP1): qHTS in cells in absence of CPT; DT40 Tdp1-/- hTDP1 cells, no CPT, ATP luminescence, 48 h; Potency, µM (series often up to 46.2 µM), for the others: at the highest dose activity change, negative = growth inhibition, most hits filed as inhibitors; 420,000 tested, 15% active; also: potency is read from the fitted curve at half-maximal effect; % is scaled to controls: 0 for no effect and ±100 for the full control effect; nearly all actives have a fitted effect of over 55% in size
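Camptothecin absent (DMSO only). Human TDP1-complemented DT40 knockout cells, 400 cells/well, 37 °C for minimum 48 hr; ATP measured via CellTiter-Glo, 30 min dark incubation, luminescence.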
HepG2 viability: counter-screen for TGF-b inhibitors: cytotoxicity in HepG2 cells; Potency, µM (titrated, usually from 46.1 µM), without a hit: top-dose activity change, negative = cytotoxicity, most hits filed as cytotoxic; AID 588856; HepG2 CAGA-GFP viability, ATP luminescence, 18 h; 410,000 tested, 0.76% active; also: potency is read from the fitted curve at half-maximal effect
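CellTiter-Glo luminescence gave cytotoxicity after 18 hours at 37 degrees C. The cells were HepG2 CAGA-GFP in 1% FBS DMEM, stimulated with 500 pg/mL TGF-beta after compound addition. %Activity was normalised to no-cell wells (complete cell-killing) and DMSO (no toxicity), and curves were fitted and classified.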
TGFb inhibitor: blocks TGF-b signaling; AID 588855; HepG2 CAGA-GFP TGF-b/SMAD3 reporter, GFP fluorescence, 18 h; TGF-beta stimulated, 500 pg/mL final; 410,000 tested, 1.2% active; Potency, µM (top dose mostly 46.1 µM), without a hit: at the highest dose activity, negative = inhibition, hits mostly inhibitors; also: potency is read from the fitted curve at half-maximal effect; % is scaled to controls: 0 for no effect and ±100 for the full control effect; nearly all actives have a fitted effect of over 65% in size
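Read-out: total well GFP (ex488/em500-530) summed from mean per-cell fluorescence. Cells: HEPG2 CAGA-GFP, 1% FBS DMEM, 18 h at 37 degrees C with 500 pg/mL final TGF-beta. Unstimulated wells served as the full-inhibition control; stimulated DMSO wells = 0%.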
Starred values were filed as active, the others as inactive; i = inactive; ? = inconclusive; nt = no result given; [ ] = another dose, or the depositor's remark. This is a sample that favours compounds with a hit; in the whole collection about 19% have one here. Unless noted, calls follow the shape of the dose curve; as a rule, active = well fitted curve in the direction sought with a large enough effect; inconclusive = small, poorly fitted or top-dose-only effect, or another doubt; inactive = no such curve, though single readings can be large; an effect the other way counts as inactive or inconclusive.

SMILES	ASM inhibitor	TDP1 cell CPT	IL1B secr inh	DT40 TDP1 no CPT	HepG2 viability	TGFb inhibitor
C[C@H](/C=C/[C@H](C)C(C)(C)O)[C@H]1CC[C@H]2/C(=C/C=C3C[C@@H](O)C[C@H](O)C3)CCC[C@]12C	nt	-27%	nt	-15%	nt	nt
Cc1ccc(C)c(-c2csc(N/N=C/c3ccco3)n2)c1	9%	3%	-17	?	4%	-18%
O=C(NC1CCN(Cc2ccccc2)CC1)C1CCN(S(=O)(=O)c2cccc3cccnc23)CC1	-4%	18µM*	30	15µM*	-10%	5%
CSc1nsc(SC)c1-c1ccc(Cl)cc1	nt	-24%	19	-9%	-28%	-6%
CCn1c(C)nc2cc(C(=O)NNC(=O)c3ccc(C)cc3)ccc21	7%	-3%	10	-23%	-2%	3%
CN(c1ccccc1)S(=O)(=O)c1cc(C(=O)c2nccn2C)ccc1Cl	-3%	?	-22	16µM*	-4%	0%
CCOC(=O)c1c(-c2ccccc2)csc1NC(=S)N(CC)CC	-2%	-9%	105	?	4%	-12%
COc1cc(C2C(C(=O)Nc3ccc(C)cc3C)=C(C)Nc3nc(SCc4ccccc4)nn32)cc(OC)c1OC (stereo not drawn)	nt	21µM*	nt	23µM*	0%	7%
COc1cc(/C=C2/CCC/C(=C\c3cc(O)c(OC)c(Cl)c3)C2=O)cc(Cl)c1O	-13%	10µM*	-107*	10µM*	13µM*	?
O=C(C[C@H]1C/C=C\CC[C@@H](Cc2ccc(F)cc2)C(=O)O[C@@H](c2ccccc2)CNC1=O)N[C@@H](CO)Cc1ccccc1	3%	-20%	29	-18%	-5%	-18%
CCc1nc2c(OCc3ccccc3C(=O)OC)cccn2c1N(C)C(=O)c1cccc(OC)c1	nt	13µM*	-3	23µM*	-1%	2%
NC(=O)C1CCN(C(=O)c2ccc3c(c2)N(Cc2cccc(Cl)c2)C(=O)c2ccccc2S3=O)CC1 (stereo not drawn)	nt	-5%	nt	4%	-1%	7%
COc1ccc(Nc2nc(C)c(C(C)=O)s2)cc1	nt	-16%	4	?	3%	3%
COC(=O)Cn1c(=NC(=O)CN2C(=O)CCC2=O)sc2cc(S(N)(=O)=O)ccc21	8%	-8%	27	-8%	6%	1%
CCN(CC)C(=S)SCC(=O)c1ccccc1	9%	?	-9	?	-49%	6%
O=C(CCC(=O)OCC(=O)c1ccc(C(F)(F)F)cc1)OCC(=O)c1ccc(C(F)(F)F)cc1	1%	9%	13	3%	1%	18%
CC(C)(C)NC(=O)CSC(=Nc1cccc(F)c1)NC#N	-7%	?	-97*	?	-31%	-17%
CCN(CC)S(=O)(=O)c1ccc(Cl)c(C(=O)Nc2ccc(Cl)cc2[N+](=O)[O-])c1	-3%	5.8µM*	?	4.6µM*	2%	?
C#CCNC(=O)C1=C[C@H](c2ccc(Br)cc2)[C@@H](CCCO)[C@H](OCC)O1	2%	?	13	13µM*	-14%	-19%
COCCn1c(=O)c(-c2cccc(C#N)c2)nc2cnc(N3CCOCC3)nc21	nt	-25%	nt	-1%	nt	nt
O=C(Nc1ccc2c(c1)OCCO2)c1cc2ccccc2o1	0%	-29%	-68*	?	-29%	-4%
CC(C)CC(=O)Nc1nc2ccc(S(=O)(=O)N3CCOCC3)cc2s1	-4%	13µM*	13	21µM*	0%	2%
CCCCNc1c(-c2ccc(SC(C)CC)cc2)nc2cnccn12 (stereo not drawn)	i	9.2µM*	-72*	8.2µM*	-98%	?
CCOc1ccc(Oc2nc(NCC(C)C)nc(NC(C)(C)C)n2)nn1	nt	?	nt	?	-30%	0%
Cc1cccc(NCc2nc3ccccc3n2C)c1	1%	-7%	5	-6%	-22%	25%
SMILES	ASM inhibitor	TDP1 cell CPT	IL1B secr inh	DT40 TDP1 no CPT	HepG2 viability	TGFb inhibitor
CCOC(=O)N1CCN(C(=S)NC(=O)c2ccc(F)c(F)c2)CC1	2%	?	17	15µM*	0%	4%
CC1CCCCN1CC(O)COc1ccc(OCC(O)CN2CCCCC2C)cc1 (stereo not drawn)	2%	0%	-29	-27%	4%	0%
COc1ccc(CC(N)c2csc(Nc3cc(Oc4ccccc4)ncn3)n2)cc1 (stereo not drawn)	nt	16µM*	nt	12µM*	18µM*	?
Cc1ccc(S(=O)(=O)C(CNC(=O)C(=O)NCc2ccc(Cl)cc2)c2ccco2)cc1 (stereo not drawn)	nt	-3%	nt	-14%	8%	24%
O=C(CN1CCC(Cc2ccccc2)CC1)NC(=O)NC1CCCCC1	0%	?	-21	?	-9%	-15%
Cc1c(C(=O)NCCCN2CCOCC2)sc2ncnc(N3CCN(c4ccccc4)CC3)c12	-1%	16µM*	?	21µM*	-7%	9%
Cn1c(CCN2CCN(c3ccccn3)CC2)nc2cc(NS(=O)(=O)c3ccccc3)ccc21	2%	?	-4	13µM*	3%	?
Cn1c(CCN2CCCCC2)nc2cc(NS(=O)(=O)c3ccccc3)ccc21	6%	?	-50*	?	4%	?
FC(F)(F)c1ccc(NC(=S)NC2CCCCC2)cc1	-2%	?	-100*	18µM*	-39%	?
COc1ccc(-c2nc3cc(C)c(Br)c(C)n3c2CC(C)(C)C)cc1OC	nt	-12%	-22	-26%	-13%	?
CCN1CCN(CCNC(=O)c2ccc(CS(=O)c3ccc(Cl)cc3)o2)CC1 (stereo not drawn)	0%	-5%	44	10%	-3%	0%
CCOC(=O)NC(=S)Nc1ccc(C(C)(C)C)cc1	-4%	?	17	?	-21%	-5%
CCOc1ccc(-c2nnc(SCc3nc4ccccc4[nH]3)n2N)cc1	2%	-20%	-64*	-2%	4%	?
COc1ccc(CCNC(=O)Cn2cc(S(=O)(=O)Cc3ccc(F)cc3)c3ccccc32)cc1OC	nt	?	nt	21µM*	1%	0%
CC(C)CC(=O)Nc1ccnn1C1CCN(C(=O)c2ccc(F)cc2Cl)CC1	1%	-2%	i	?	-12%	-4%
